This is an account of results in PubChem BioAssay AID2650 (Broad Institute, 2010).

About 320 (0.1%) of roughly 320,000 compounds were called active. The sample holds actives, similar compounds and a random draw of the others, so the mix is not that of the screen.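 How the source made its calls: active means more than half of replicates show inhibition above 20%; inconclusive means some but at most half of replicates above 20% inhibition; inactive means no replicate shows inhibition above 20%.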

What is called inhibition is the relative decrease from the control value, in per cent.

Glycogen synthase kinase-3 alpha (Homo sapiens), sequence (P49840 whole entry, looked up): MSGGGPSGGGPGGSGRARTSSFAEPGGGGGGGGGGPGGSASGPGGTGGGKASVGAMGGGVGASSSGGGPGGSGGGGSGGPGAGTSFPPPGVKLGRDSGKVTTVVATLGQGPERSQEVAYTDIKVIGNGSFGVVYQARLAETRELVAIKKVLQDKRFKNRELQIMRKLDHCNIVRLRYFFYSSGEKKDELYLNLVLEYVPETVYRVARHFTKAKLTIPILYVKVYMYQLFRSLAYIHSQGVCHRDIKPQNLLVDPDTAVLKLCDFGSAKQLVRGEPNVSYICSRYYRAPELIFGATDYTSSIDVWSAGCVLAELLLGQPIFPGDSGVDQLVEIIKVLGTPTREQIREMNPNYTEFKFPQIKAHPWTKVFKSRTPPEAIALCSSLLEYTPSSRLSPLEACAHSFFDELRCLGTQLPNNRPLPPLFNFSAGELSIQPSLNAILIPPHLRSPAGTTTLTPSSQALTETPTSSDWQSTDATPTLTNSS

This experiment concerns the target Glycogen synthase kinase-3 alpha (Homo sapiens) (UniProt P49840). Briefly: blockers of GSK3A enzyme activity – biochemical, luminescence, cell-free homogeneous, HTS, primary screen (AID 2650).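 Further: GST-tagged GSK-3 alpha with peptide substrate and 25 µM ATP; 0% = DMSO neutral wells and 100% = GW8510 positive control wells.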 To be noted: GSK-3 alpha kinase, ADP-Glo luminescence, 60 min; at 10 µM; active compounds read high. For orientation: In ADP-Glo the light output rises with the ADP produced.
As for `O=C(Nc1ccccc1-c1nnn(CC(=O)N2CCCc3ccccc32)n1)c1cccc(Cl)c1`, the inhibition was -2.04% (inactive).
Next, `CC1=C(C(=O)OC2CCCCC2)C(c2ccccc2F)NC(=O)N1` (centres undefined): -2.54% (inactive); `Cn1c(SCC(=O)Nc2nccs2)nnc1-c1cccnc1`: 2.04% (inactive).
For the compound `O=C(CN1C(=O)NC2(CCCCCC2)C1=O)NCc1ccc(F)cc1`, the inhibition is -1.44% (inactive).
For `CN1C(=O)[C@H]2[C@@H](C3CC3)N3C(=O)CN(Cc4ccccc4)C(=O)[C@@]3(C)[C@H]2C1=O`, the inhibition was -0.57% (inactive).
For `O=C(CCNS(=O)(=O)c1ccc(Br)s1)NCc1ccccc1Cl`, the inhibition is 0.12% (inactive).
With `CN(C)Cc1c(O)ccc2c(=O)c(-c3ccccc3Cl)coc12`, the inhibition was 0.391% (inactive).
Next, `COc1ccc(Cc2n[nH]c(=S)n2NC(=O)Nc2ccc(C)cc2)cc1`: -4.11% (inactive).
Next, `N#Cc1ccc(OCC(=O)NC(=O)NC2CCS(=O)(=O)C2)cc1` (centres undefined): 0.468% (inactive).
Next, `CC1CCCN(C(=O)CN2C(=O)c3ccccc3S2(=O)=O)C1` (centres undefined): -0.713% (inactive).
As to `CCCCCN(C(=O)NC(=O)Nc1ccccc1OC)S(C)(=O)=O`, the inhibition was -0.679% (inactive).
Next, `CC(=NNC(=O)c1ccc2nc[nH]c2c1)c1ccc(Br)cc1`: 0.652% (inactive).
Next, `CC[C@H](C)C(=O)N[C@H]1CCCN1C(=O)/C=C/c1ccccc1`: -0.364% (inactive); `Cn1c(=O)c2[nH]c(NCC3CCCO3)nc2n(-c2ccccc2)c1=O` (centres undefined): 53.4% (active).
Next, `CC(C(=O)N1CCOCC1)N1c2cccc3cccc(c23)S1(=O)=O` (centres undefined): 3.12% (inactive).
For `CCOC(=O)CN(C(=O)COc1nc(-c2ccccc2)cc(C)c1C#N)c1ccc(F)cc1`, the inhibition was 0.174% (inactive).
Consider `OCCCNc1nccc(-c2cc(Nc3cccc(Cl)c3)ncn2)n1`, for which the inhibition is 89.3% (active).
Take `Cc1ccc2c(c1)N(CC(=O)NCCc1ccc(Cl)cc1)C(=O)c1cccnc1O2`: the inhibition was -2.75% (inactive).
For `CC(c1ccco1)N(C(=O)c1ccc(S(=O)(=O)N2CCCCC2)cc1)c1ccccn1` (centres undefined) the value was -1.32% (inactive); for `CCOc1ccc(S(=O)(=O)NCCC(=O)NCC(C)(C)N2CCOCC2)cc1`, -4.12% (inactive).
In the case of `O=C(OCC1O[C@@H](OC(=O)c2cc(O)c(O)c(O)c2)[C@@H](OC(=O)c2cc(O)c(O)c(O)c2)[C@@H](OC(=O)c2cc(O)c(O)c(O)c2)[C@@H]1OC(=O)c1cc(O)c(O)c(O)c1)c1cc(O)c(O)c(O)c1` (some centres undefined), the inhibition was 57.5% (active).
As for `CN(C)C(=O)CCC(=O)N1CCCCC1C(=O)Nc1ccc(Oc2ccccc2F)cc1` (centres undefined), the inhibition is -0.0266% (inactive).
With `Cc1ccccc1N(C(=O)Cc1cccs1)C(C(=O)NC1CCCCC1)c1cn(C)nc1C` (centres undefined), the inhibition is -1.17% (inactive).
With `COc1ccccc1NC(=O)CSc1nnc(CNC(=O)c2ccccc2F)o1`, the inhibition is -1.79% (inactive).
`O=C(NCCCN1CCCC1=O)C(=O)NCC1OCCN1S(=O)(=O)c1ccc(Br)cc1` (centres undefined): the inhibition was -1.8% (inactive).
For `Cc1cc(C)cc(N(CCC#N)C(=O)CN2C(=O)NC3(CCCC3)C2=O)c1` the value was -1.84% (inactive).
In the case of `COc1cc(/C=N\Nc2ccc([N+](=O)[O-])cn2)ccc1OCC(=O)O`, the inhibition is 71.1% (active).
On to `CCn1c(Cc2ccc(OC)cc2)nnc1SCC(=O)Nc1ccc(N2CCOCC2)cc1`, for which the inhibition was -0.587% (inactive).
For `CC(C)c1nc(SCC(=O)NC(=O)NC(C)(C)C)n[nH]1` the value was -2.13% (inactive); for `CCOCC(=O)Nc1ncc(S(=O)(=O)c2ccc([N+](=O)[O-])cc2)s1`, -1.6% (inactive); for `O=C(c1ccccc1F)N(Cc1ccccc1)Cc1ccccc1`, 0.121% (inactive).
Next, `Oc1ccc(-c2nnc(Nc3ccccc3)c3ccccc23)cc1`: 0.551% (inactive).
For `Cc1ccc(S(=O)(=O)NCC2CCC(C(=O)N3CCOCC3)CC2)cc1` (centres undefined) the value was -1.46% (inactive).
As to `CC1CCc2c(nc3ncnn3c2Nc2ccc(OC(F)(F)F)cc2)C1` (centres undefined), the inhibition is 3.32% (inactive).
Next, `Brc1ccccc1CN1CCC(Cc2ccccc2)CC1`: -0.57% (inactive); `CCc1ccc(C(=O)COC(=O)c2ccco2)cc1`: -0.284% (inactive).
For `COc1ccc(-n2c(=S)[nH]c3sc4c(c3c2=O)CCc2ccccc2-4)cc1` the value was -1.96% (inactive).
As for `Nc1nc(SCC(=O)Nc2cc(C(F)(F)F)ccc2Cl)[nH]c(=O)c1NC(=O)c1ccco1`, the inhibition was 0.858% (inactive).
Next, `COc1ccc(N=Nc2c(-c3ccc(OC)cc3)[nH]oc2=O)cc1`: -3.99% (inactive).
For `O=C(NCc1cccs1)c1ccc(CS(=O)Cc2ccccc2Cl)o1` (centres undefined) the value was 2.9% (inactive); for `Nc1nc(NCCCN2CCOCC2)nc(Nc2ccccc2)c1[N+](=O)[O-]`, 90.9% (active); for `CSCc1cc(N(C)C)nc(SCc2ccc(Cl)cc2Cl)n1`, -5.57% (inactive).
Consider `CC(C)C[C@@H](COc1ccccc1)N1CCN(CC(C)C)CCC1=O`, for which the inhibition was -0.599% (inactive).
For the compound `CCc1ccccc1NC(=O)CSc1nnc(-c2ccncc2)o1`, the inhibition was 0.246% (inactive).
Next, `CC(C)CCNC(=O)c1ccc2c(Cl)c3c(nc2c1)CCC3`: 1.16% (inactive).
With `COc1ccccc1NC(=O)CCSc1nnc(-c2ccc(O)cc2)o1`, the inhibition is 61% (active).
Regarding `Cc1cc(C)c(C(=O)CSc2nc(C)cc(=O)[nH]2)c(C)c1`, the inhibition is -3.36% (inactive).
For `CCCCN(CCCC)CCC(O)c1cc2c(Cl)cc(Cl)cc2c2cc(C(F)(F)F)ccc12` (centres undefined), the inhibition was -3.02% (inactive).
With `CSc1nccc(NC(=O)c2ccc(C(C)(C)C)cc2)n1`, the inhibition was 0.764% (inactive).
`Cc1ccccc1-c1cc(C(=O)NCc2cccs2)n(CC2CC(c3cccnc3)=NO2)n1` (centres undefined): the inhibition is 8.15% (inactive).
Next, `O=C(NCc1nnc(SCC(=O)N2CCC(Cc3ccccc3)CC2)o1)c1ccco1`: -0.692% (inactive).
Take `CCOC(=O)/C=C/c1ccc(C(F)(F)F)cc1S(=O)(=O)NC(C)(C)C`: the inhibition was 0.204% (inactive).
Next, `Cc1ccc(-n2c(C)cc(/C=N/Nc3ccc([N+](=O)[O-])cn3)c2C)c(C)c1`: 0.104% (inactive); `COc1ccc(S(=O)(=O)N2CCN(C(C)C(=O)Nc3ccc(C(C)C)cc3)CC2)cc1` (centres undefined): 1.33% (inactive); `CC1CC1C(=O)OCC(=O)Nc1cccc(F)c1` (centres undefined): -2.53% (inactive).
Next, `CC(=O)Nc1ccc(NC(=O)CC2CCCC2)cc1`: 0.623% (inactive); `O=C(CN(C(=O)c1csnn1)c1cccc(F)c1)NCc1ccc(F)cc1`: 0.738% (inactive).
Consider `Cc1c(C(=O)Nc2cccc(S(=O)(=O)N3CCOCC3)c2)oc2ccccc12`, for which the inhibition was -2.02% (inactive).
For `O=[N+]([O-])c1ccc(NCCCN2CCOCC2)c(Cl)c1` the value was -0.912% (inactive).
As to `OCCC1CN(Cc2cccc(OC3CCCC3)c2)CCN1Cc1ccsc1` (centres undefined), the inhibition was -2.02% (inactive).
`CS(=O)(=O)N(CC(=O)Nc1ccc(Cl)c(Cl)c1)C1CCCCC1`: the inhibition is -0.751% (inactive).
For `O=c1c2c3c(sc2n(CCN2CCCC2)c(=O)n1Cc1ccccc1)CCCCC3` the value was 0.297% (inactive); for `COC(=O)[C@]1(Cc2ccccc2)N[C@H](CN(C)S(=O)(=O)c2ccc(F)cc2)[C@@H]2C(=O)N(Cc3ccccc3)C(=O)[C@@H]21`, -4.02% (inactive); for `COc1ccccc1-c1nnc2n1N=C(c1ccc(OC(F)F)c(OCC3CC3)c1)CS2`, -2.55% (inactive).
`c1ccc(-n2nc3ccccc3n2)cc1`: the inhibition is -1.52% (inactive).
Consider `Cn1c(-c2ccc(F)cc2)cc2onc(-c3ccccc3Cl)c2c1=O`, for which the inhibition is -1.73% (inactive).
`C/C(=N\NC(=O)Cc1ccccc1[N+](=O)[O-])c1cccnc1`: the inhibition is -3.03% (inactive).
Next, `O=C(O)CCCN1C(=O)C2C3c4ccccc4C(c4ccccc43)[C@@H]2C1=O` (some centres undefined): -1.27% (inactive).
For `Cc1ccc(C)c(NC(=O)COC(=O)c2nn(C)c(=O)c3ccccc23)c1` the value was -0.308% (inactive); for `N#Cc1c(N2CCCCC2)nc(N)c2c(N)nc(SCC(=O)O)cc12`, 71.9% (active); for `O=C1c2ccccc2C2=Nc3ccccc3SC(c3ccccc3F)C12` (centres undefined), -0.696% (inactive).
On to `CCCOc1ccc(Cc2c(O)nc(N)[nH]c2=O)cc1C`, for which the inhibition is -0.849% (inactive).
For `COC(=O)c1ccc(C23CC4(C2)[C@H](CN(Cc2cccnc2)[C@@H]4c2ccccc2)C3c2ccc(Cl)nc2)cc1` (some centres undefined) the value was -1.59% (inactive); for `CC1=C(C(=O)NC2CC(C)(C)Cc3c2cnn3-c2ccc(C)cc2)OCCO1` (centres undefined), -2.77% (inactive).
Turning to `CCCNC(=S)N1CCC(NC(=O)C23CC4CC(CC(C4)C2)C3)CC1`, the inhibition is -1.14% (inactive).
For the compound `COC(=O)c1sc(N)c(C(=O)OC)c1COC(=O)CNS(=O)(=O)c1ccc(C)cc1`, the inhibition was -5.73% (inactive).
For `O=S(N1CCCCCC1)C12CC3CC(CC(C3)C1)C2` (centres undefined) the value was -2.72% (inactive).
Next, `CCOc1ccc(-c2noc(CCC(=O)NC3CCCC3)n2)cc1OC`: -2.18% (inactive); `CCC(C)NCCOCCOc1ccc(Br)cc1C` (centres undefined): -0.652% (inactive); `CC(=O)c1cccc(OCC(=O)OCC(=O)Nc2cc(S(=O)(=O)N3CCCCC3)ccc2C)c1`: 2.43% (inactive).
Next, `COc1ccc(Cn2c(C)c(C)c(C#N)c2NC(=O)Nc2ccc(F)cc2)cc1`: -1.46% (inactive).
In the case of `O=C(CNC(=O)OCc1ccccc1)Oc1cc2oc(=O)cc(-c3ccccc3)c2cc1Cl`, the inhibition is -0.182% (inactive).
Next, `COCCNC(=S)N(CCc1c(C)[nH]c2ccc(C)cc12)Cc1cccnc1`: -0.86% (inactive).
On to `O=C(OCC(=O)N1CCOCC1)c1ccc(N2CCOCC2)c([N+](=O)[O-])c1`, for which the inhibition is 1.5% (inactive).
As for `O=C1CN(C(=O)COC(=O)/C=C/c2ccc(F)cc2)c2ccccc2N1`, the inhibition was -0.211% (inactive).
Turning to `CCN(CC)N=Nc1cccc(NC(C)=O)c1`, the inhibition is 2.05% (inactive).
For `N#Cc1ccccc1CN1C(=O)S/C(=C/c2cccn2-c2cccc(C(=O)O)c2)C1=O` the value was 3.06% (inactive); for `Cc1ccc(C(=O)N/N=C\c2cc(Br)c(Br)o2)cn1`, 2.23% (inactive).
`O=C1/C(=C/c2ccc3c(c2)OCO3)Oc2cc(OCC(=O)N3CC(O)C[C@H]3C(=O)O)ccc21` (some centres undefined): the inhibition was 58.3% (active).
